PNC assembly inh = High Content Assay for Compounds that inhibit the Assembly of the Perinucleolar Compartment; PC3M PTB-GFP, PNC prevalence imaging, 16 h; hits give low values; activity change (PNC), negative = inhibition, % at 10 µM; actives 3.1% (n = 140,000);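 active = readout at or below -70, meaning at least 70% loss of cells showing the perinucleolar compartment, a nuclear body marking cancer cells; inconclusive = readout between -30 and a set limit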;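 also: plate controls were DMSO wells for no effect and camptothecin positive control wells for full effect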
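Compounds are pinned in duplicate onto adhered PC3M cells stably expressing GFP-tagged PTB and incubated 16 h at 37 C. Cells are then fixed, nuclei stained with Hoechst, and PNC-positive cells counted.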
HTT aggregate = qHTS Multiplex Assay to Identify Dual Action Probes in a Cell Model of Huntington: Aggregate Formation (GFP) | AID 1688, 2009 | PC12 HttQ103-GFP aggregates, Acumen cytometry, 40 h | Potency, µM (highest dose often 46.1 µM), without a hit: top-dose activity change, negative = inhibition, most hits filed as inhibitors | actives 1.1% (n = 220,000); also: potency is read from the fitted curve at half-maximal effect; % is scaled to controls: 0 for no effect and ±100 for the full control effect; nearly all actives have a fitted effect of over 60% in size
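Multiplexed with ATP-based cell death, this channel scores GFP aggregates in PC12 cells expressing inducible HTTex1-Q103-GFP. Induction used 100 nM tebufenozide; compounds were tested in concentration series.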
HTT cytoprotect = qHTS Multiplex Assay to Identify Dual Action Probes in a Cell Model of Huntington: Cytoprotection (ATP) | PC12 HTT-Q103 induced, cytoprotection, ATP luminescence, 40 h | Potency, µM (top dose mostly 56.4 µM), inactives show cytoprotection (ATP increase), most hits filed as activators | actives 0.14% (n = 230,000) | AID 1471, 2008; also: potency is read from the fitted curve at half-maximal effect; % of control where 0% means no effect; nearly all actives have a fitted effect of over 45% in size
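PC12 cells stably carrying ecdysone-inducible Htt exon 1 (Q103)–GFP were induced with 100 nM tebufenozide (final) alongside library compounds in a dose series. Cytoprotection was scored as retained ATP by ATPlite luminescence.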
Numbers without * were called inactive; u = inconclusive; x = not tested or not shown; [ ] = another dose, or the depositor's remark. Only a selection was taken, and hits are over-represented in it overall. Unless noted, calls follow the shape of the dose curve; as a rule, active = well fitted curve in the direction sought with a large enough effect; inconclusive = small, poorly fitted or top-dose-only effect, or another doubt; inactive = no such curve, though single readings can be large; an effect the other way counts as inactive or inconclusive.

SMILES | PNC assembly inh | HTT aggregate | HTT cytoprotect
O=C(Nc1cccc(C(F)(F)F)c1)Oc1ccc(Cl)c2cccnc12 | x | 0.3%[9.22 µM] | -39.1%[10 µM]
CC1(C(=O)Oc2ccccc2)Cc2ccccc2C(=O)O1 (configuration not stated) | x | 1.9% | 10.2%
COC(=O)CSc1ncnc2c1sc1nc3c(cc12)COC(C)(C)C3 | x | 12.5% | -53.4%[10 µM]
CCN(CC)S(=O)(=O)c1ccc(N2C(=O)Nc3ccccc3N2O)cc1 | 53.8 | -14.4% | 25.4%[10 µM]
O=C(CN1CCC(n2nnc3ccccc32)CC1)Nc1ccc2c(c1)CCC2 | 23.3 | 3.6% | -10.8%[10 µM]
COc1ccc(NC(=O)Cn2cnc3sc(C)c(S(=O)(=O)N4CCN(C)CC4)c3c2=O)cc1OC | x | -12.2% | -15.6%
Cc1ccc(Cn2c(NCCc3ccccc3)nc3c2c(=O)n(C)c(=O)n3C)cc1 | u | u | -28.6%
CCc1cccc(CC)c1N(COC)C(=O)Cn1nnc2ccccc21 | 32.6 | 4.4% | -1.2%
Cc1[nH]c(C(=O)N/N=C/c2ccc(C(=O)O)cc2)c(C)c1C(=O)N/N=C/c1ccc(C(=O)O)cc1 | u | -11.4% | 19.8%[10 µM]
NC(=O)c1ccc(NC(=O)Cn2c(=O)n(-c3ccccc3)c(=O)c3oc4ccccc4c32)cc1 | x | 9.3% | 24.4%
COc1cc([C@@H]2C[C@H]3CN(c4ccccc4)C(=O)[C@]34CCCN24)cc(OC)c1OC | x | 0.8%[9.22 µM] | 11.5%[10 µM]
CC(=O)Oc1c(C)cc(Cl)cc1C(=O)Nc1ccc([N+](=O)[O-])cc1Cl | -11.6 | 0.251µM* | -58.5%[10 µM]
Cc1sc2nc(SCC(=O)N3CCCCC3)[nH]c(=O)c2c1C | -18.5 | -6.1% | -18.1%[1.9 µM]
CCOc1cc(N2CCOCC2)c(OCC)cc1NC(=O)Cc1ccc(OC)c(OC)c1 | -124.1* | 6.1% | -14.5%
O=C1OC(N2CCN(C/C=C/c3ccccc3)CC2)c2ccccc21 (configuration not stated) | -85.8* | -5.2% | 10.4%
O=C(Cc1ccccc1)NC1CCN(S(=O)(=O)c2ccc(C(=O)O)cc2)CC1 | 93.9 | -1.8% | -4.5%
C/C=C/c1ccc(OCC(=O)O)c(OC)c1 | x | 5.7%[9.22 µM] | 17.7%[10 µM]
COc1ccc(C2C=C(c3ccc(Br)s3)Nc3ncnn32)cc1OC (configuration not stated) | u | 11.2µM* | -49.0%[10 µM]
CS(=O)(=O)N(Cc1ccccc1)c1ccc(C(=O)Nc2cccnc2)cc1 | -100.0* | -11.4% | -6.1%[10 µM]
COc1ccc(/C=[N+](\[O-])C2N(c3ccccc3)C(=S)SC2(C)C)cc1OC (configuration not stated) | x | 0.6%[9.22 µM] | -3.1%[10 µM]
COC(=O)c1c(-c2ccc(C(C)(C)C)cc2)csc1NC(=O)C1C2CCC(O2)C1C(=O)O (configuration not stated) | -98.3* | 6.8% | x
COc1ccc(-c2nnn(CC(=O)NCc3cccs3)n2)cc1OC | -0.2 | -24.9% | 9.3%[10 µM]
COc1ccc(-c2csc(NC(=O)c3ccccc3NS(=O)(=O)c3ccc(C)cc3)n2)cc1 | 18.9 | u | 23.0%[10 µM]
C=CCOc1c(Cl)cc(CNc2ccc(C)c(Cl)c2)cc1OC | -91.7* | -17.1% | -73.3%[10 µM]
O=C(Nc1cccc(O)c1)N1CCOCC1 | -100.0* | 1.6% | -7.1%[10 µM]
SMILES | PNC assembly inh | HTT aggregate | HTT cytoprotect
CNC(=O)C1(C)C=CCN1C(=O)c1ccccc1 (configuration not stated) | 27.2 | 7.0% | 0.6%
CC(C)c1ccc(C2NC(C(=O)O)CS2)cc1 (configuration not stated) | 36.3 | 0.0% | -3.8%
CCCC(=O)Nc1c2c(nn1-c1ccc(OC)cc1)CS(=O)(=O)C2 | -27.2 | 12.6% | 2.7%[0.074 µM]
COc1ccc(N2CCN(C(=O)CSc3nnc(-c4cc5ccccc5cc4O)n3C)CC2)cc1 | -8.3 | 12.6µM* | -19.5%
Nc1nc(-c2ccccc2)cc(-c2ccccc2O)n1 | -26.3 | 28.9% | -29.7%
COc1ccc(C)cc1-n1nnnc1SCn1nnc2ccccc2c1=O | -15.9 | u | 15.6%[10 µM]
Nc1nc2sc3c(c2cc1C(=O)N1CCOCC1)CCCC3 | 9.7 | 3.1% | -26.5%
COC(=O)CCC(=O)NC(=S)Nc1cc(Cl)ccc1Cl | 20.3 | 17.2% | 10.5%
COc1cccc(NC(=S)N(CCCN2CCOCC2)Cc2cn(C)c3ccccc23)c1 | u | 11.2µM* | -52.9%[10 µM]
COC(=O)C1=C(C)NC(C)=C(C(=O)OC)C1c1cc2ccc(C)cc2[nH]c1=O | 13.8 | 3.9% | -16.9%[10 µM]
COC(=O)c1c(-c2cccc3ccccc23)csc1NC(=O)Cc1ccc(OC)c(OC)c1 | -12.0 | 12.6µM* | 3.2%[10 µM]
O=C(Nc1nnc(-c2ccco2)o1)c1ccc([N+](=O)[O-])s1 | x | 11.2µM* | -173.3%
Cc1noc(C)c1S(=O)(=O)N(CCc1ccccc1)Cc1ccccc1 | 9.7 | -7.2% | -32.6%
Cc1cc(C)n(-c2ccc(C(=O)Nc3cccnc3)cc2)n1 | x | 10.3%[9.22 µM] | 13.5%[10 µM]
COc1cc(/C=C/c2nnc3c4ccccc4ncn23)cc(OC)c1OC | 48.3 | 7.1% | -13.7%[10 µM]
Cc1nnc(-c2cnn(C)c2N)n1Cc1ccc2c(c1)OCO2 | x | 8.6% | 17.6%[10 µM]
COc1ccc(-c2c3c(=O)n(C)c(=O)n(C)c3cn2-c2ccc(O)cc2)cc1 | x | -7.5%[9.22 µM] | -20.5%[10 µM]
O=S(=O)(Nc1nc2ccccc2nc1Cl)c1ccc(Cl)cc1 | u | 5.5% | 4.8%[0.074 µM]
COC(=O)NNC(=O)C1CCC(C(=O)NNC(=O)OC)CC1 (configuration not stated) | 3.7 | 13.8% | 19.6%[10 µM]
O=c1c2cc(Cl)ccc2nc(-c2ccc([N+](=O)[O-])cc2)n1O | x | 10µM* | -71.1%
COc1ccc2c(c1)C(C)=CC(C)(C)N2S(=O)(=O)c1ccc(C)cc1 | x | -35.5%[9.22 µM] | -78.8%[10 µM]
N#Cc1ccc(C23CC4(C2)[C@H](CN(Cc2ccc(-c5ccccc5)cc2)[C@@H]4c2ccccc2)C3c2ccccc2)cc1 (some centres not stated) | x | -15.0%[9.22 µM] | -36.3%
CCCCOC(=O)CSc1nnc(N)s1 | u | -8.6%[9.22 µM] | -11.4%
CN(C)S(=O)(=O)c1cccc(NC(=O)COC(=O)CCC(=O)c2ccc(F)cc2)c1 | 11.0 | 22.2% | 31.4%[10 µM]
COc1cc(/C=N/NC(N)=S)ccc1OCC(=O)Nc1ccc(C)c(C)c1 | 9.5 | 29.7% | -18.3%
SMILES | PNC assembly inh | HTT aggregate | HTT cytoprotect
C/C(=N\NC(=S)NCc1ccccc1)c1ccc2ccccc2c1 | -99.2* | -4.0% | -15.8%[10 µM]
CCOC(=O)[C@H](CCc1ccccc1)N[C@@H](C)C(=O)N1[C@H](C(=O)O)C[C@H]2CCCC[C@@H]21 | x | 3.8% | u
O=C(N/N=C\c1ccc(Cl)cc1Cl)c1sccc1-n1cccc1 | 25.8 | -19.9% | -19.7%
O=C(O)C1CCCNC1 (configuration not stated) | -82.7* | 2.9% | x
CC(=O)c1ccc(NC(=O)C(C)N(C)CC(=O)Nc2ccc(N3CCOCC3)cc2)cc1 (configuration not stated) | x | 14.5% | -97.8%
Cc1ccc(-c2c(C#N)c(N)n3c(nc4ccccc43)c2C#N)cc1 | 13.6 | 10µM* | -7.4%[10 µM]
CC(C)(C)C(=O)Nc1nnc(-c2ccncc2)o1 | 9.3 | -8.9% | 9.1%[10 µM]
O=C(Nc1ccc(O)c2c(=O)cc(-c3ccccc3Cl)oc12)c1cccc(Cl)c1 | -80.0* | -3.0% | x
CCN(CCNC(=O)C1CCCN(S(=O)(=O)c2cnc[nH]2)C1)c1ccccc1 (configuration not stated) | -4.9 | -7.5% | -20.2%
O=S(=O)(N/N=C/c1cccc(OC2CSC2)c1)c1ccccc1 | -112.2* | 16.2% | x
O=C1c2ccccc2S(=O)(=O)N1CC(O)COc1ccc(Br)cc1 (configuration not stated) | -105.5* | -0.7% | -11.1%
O=C(CCN1C(=O)CSC1=O)Nc1ccc(Br)cc1 | -100.0* | -3.1% | -1.2%[10 µM]
CCCNC(=O)c1nnsc1S(=O)c1ccc(Cl)cc1 (configuration not stated) | x | 11.2µM* | -150.2%
CC(C)(CNC(=O)c1sc2cc(F)ccc2c1Cl)N1CCOCC1 | -91.8* | 11.0% | 1.0%[10 µM]
COC(=O)c1c(NC(=O)CN2CCN(c3ccccc3OC)CC2)c2c(C)cccc2n1C | 28.6 | -9.6% | -22.4%[0.074 µM]
CCn1cc(C(=O)OCC(=O)Nc2ccc(S(=O)(=O)N3CCCC3)cc2)c(=O)c2ccc(C)nc21 | 37.0 | -2.1% | 5.1%

Compound activity (PubChem)
